Test results taken from PubChem BioAssay (NCI).
The panel holds about 83,000 compounds, 20% with a hit somewhere; the sample as a whole holds those more often.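 How to read the values: 0–100, growth inhibition (40 = 60% inhibited); 0, no net growth; -100 to 0, cell death (-40 = 40% of starting cells died; -100 = all dead).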 Unmarked numbers belong to inactive results. Active and inactive are the calls of the source.

system: LOX IMVI melanoma; test: NCI-60 one-dose screen, 48 h (100 = growth as untreated, 0 = no growth, -100 = all killed); conditions: 10 µM unless noted
Protocol: Growth inhibition of the LOX IMVI human tumor cell line is measured as a screen for anti-cancer activity. Cells are grown in 96 well plates and exposed to the test compound for 48 hours. Compounds are tested at a single concentration, which is 10^-5 M for most compounds. The reported endpoint is percent growth (GI% or GIPRCNT), where numbers from 0 - 100% represent growth inhibition, and numbers from -100% - 0 represent cell death. For example, a value of 40 represents 60% growth inhibition. A value of 0 means no net growth occurred over the course of the experiment. A value of -40 indicates 40% of cells at the beginning of the experiment died by the end of the experiment. A value of -100 means all cells are dead at the end of the experiment.
NCI-60 Human Tumor Cell Lines Screen was performed using the standard one-dose NCI protocol, which is described in more detail at https://dtp.cancer.gov/discovery_development/nci-60/default.htm.
Compounds with GIPRCNT values below 10 were considered active. Activity score was based on GIPRCNT using the following formula: […]
Score is 0 for GIPRCNT values of 100 or above, 50 for GIPRCNT values of 0, and 100 for GIPRCNT values of -100.

In order of rising growth:
1. COc1ccc(-n2c(/C=C/c3ccc(O)c(OC)c3)cc(/C=C/c3ccc(O)c(OC)c3)nc2=O)cc1  13%
2. O=S(=O)(NCCNc1cc(-c2cn(-c3ccccc3)nc2-c2cccc(O)c2)ccn1)c1ccc(Br)cc1  20%
3. O=S(=O)(NCCNc1cc(-c2cn(-c3ccccc3)nc2-c2cccc(O)c2)ccn1)c1ccc(C(F)(F)F)cc1  23.5%
4. COc1cccc(-c2nn(-c3ccccc3)cc2-c2ccnc(NCCCNS(=O)(=O)c3ccccc3)c2)c1  33.1%
5. COC(=O)C(N)CSC(c1ccccc1)(c1ccccc1)c1ccccc1 (stereo not given)  35.2%
6. Cc1cc(N(CCCNc2ccnc3cc(Cl)ccc23)Cc2ccco2)nc(Cl)n1  42.2%
7. O=S(=O)(NCCNc1cc(-c2cn(-c3ccccc3)nc2-c2cccc(O)c2)ccn1)c1ccccc1  54.7%
8. COc1cccc(-c2nn(-c3ccccc3)cc2-c2ccnc(NCCCNS(=O)(=O)c3ccc(Br)cc3)c2)c1  56.6%
9. Nc1c(C(=O)Nc2c(Cl)cccc2Cl)sc2nc3c(cc12)CCCC3  59.4%
10. CCN(CC)CCCCCCNc1ccnc2cc(Cl)ccc12  78%
11. O=C1c2ccccc2NC(c2cn(-c3ccccc3)nc2-c2cccnc2)N1Cc1ccccc1 (stereo not given)  80.2%
12. CN(C)c1ccc(N=C2C=CC(=O)C=C2)cc1  80.6%
13. COc1cc2ncnc(Nc3ccc(OCc4cccc(F)c4)c(Cl)c3)c2cc1NC(=O)C1CCCC1  87.5%
14. C[C@]12CC[C@@H]3c4ccc(O)cc4CC[C@H]3[C@@H]1C[C@H](O)[C@@H]2O  92.4%
15. Nc1ccc(Cl)cn1  92.7%
16. O=P(O)(c1ccccc1)c1ccccc1I  93.8%
17. Cc1ccncc1C(=O)O  94%
18. Cc1nnc2nc(N)[nH]n2c1=O  94.7%
19. COc1cc(NC(C)CN(CC(C)C)C(C)C)c2ncccc2c1 (stereo not given)  94.7%
20. Cc1ccc(C)c2c1CCC2C(C)C (stereo not given)  96%
21. C[C@@H](C(=O)O)c1ccc2c3cc(Cl)ccc3n(Cc3cc(=O)oc4ccc(Cl)cc34)c2c1  96.4%
22. CCCCC/C(=C\c1ccccc1)C1OC(C)C(C)O1 (stereo not given)  97.9%
23. Oc1ccc(CCC2CCCC(CCc3ccc(OCCF)cc3)N2)cc1 (stereo not given)  98.7%
24. COc1ccc(C2c3ccccc3NC(=O)N2C2CCN(C)CC2)c(OC)c1 (stereo not given)  103%
25. CCCCCCCCNc1cccc2c1C(=O)c1ccccc1C2=O  105%
26. CCCC(=O)N1CCCCC1CC (stereo not given)  105%
27. Oc1cc(/C=C/c2nc(N3CCOCC3)c3cc(Cl)c(Cl)cc3n2)cc(O)c1O  106%
28. CC(C)(C)CC(C)(C)c1ccc(OCCOCC[N+](C)(C)CC(=O)[O-])cc1  107%

COc1cc(-c2cc3ncccc3c3nc(OCCN(C)C)c4cccnc4c23)cc(OC)c1OC was tested, and the growth was -43.5% (active).
With Cc1cc(N2CCN(C)CC2)nc(N(CCNc2ccnc3cc(Cl)ccc23)Cc2ccco2)n1 the growth was -5.64% (active).
CCCCC[C@H]1C/C=C2/C(=O)C=C[C@@H]2C/C=C\CCCC(=O)O[C@@H](CCCCC)C/C=C2/C(=O)C=C[C@@H]2C/C=C\CCCC(=O)O1 was tested, and the growth was -87.1% (active).
With Nc1nc2c3ccncc3cc(-c3cccc(Cl)c3)c2c2cnccc12 the growth was -50.9% (active).
For Clc1ccc2c(NCCNc3nc(-c4ccccc4)cc(-c4ccccc4)n3)ccnc2c1, the growth was -76.7% (active).
With CCNCCCn1c2c(c3ccc([N+](=O)[O-])cc3c1=O)C(=O)c1cc(OC)cnc1-2 the growth was -91% (active).
For COc1cnc2c(c1)C(=O)c1c-2n(CCCNC2=NCCS2)c(=O)c2cc([N+](=O)[O-])ccc12, the growth was -91.3% (active).
With COc1cc(-c2nc(-c3ccccc3)c(-c3ccccc3)[nH]2)cc(OC)c1O the growth was -47.7% (active).
COC(=O)[C@]12CC[C@@H](C)[C@H](C)[C@@H]1C1=CC[C@@H]3[C@@]4(C)C[C@@H](OC(C)=O)[C@H](OC(C)=O)[C@@](C)(COC(C)=O)[C@@H]4[C@H](O)C[C@@]3(C)[C@]1(C)CC2 was tested, and the growth was 2.68% (active).
With COc1cnc2c(c1)C(=O)c1c-2n(CCCNC(C)C)c(=O)c2cc([N+](=O)[O-])ccc12 the growth was -86.9% (active).
COc1ccc2c3c(c4ccccc4cc13)C(=O)N(CCN(C)CCN)C2=O was tested, and the growth was -84.8% (active).
For Cc1cc(N2CCOCC2)nc(N(CCCNc2ccnc3cc(Cl)ccc23)Cc2ccco2)n1, the growth was 4.95% (active).
